Screens deposited in PubChem by several laboratories.
Rows were chosen to be rich in hits. Some 3.1% of all compounds tested hit in one or more screens of this group.
MEKK2mut PB1 HTS – signal of MEK5 binding to mutant human MEKK2 PB1 domain | bead flow cytometry, Alexa488-MEK5 binding to MEKK2 mutant | actives 0.35% (n = 290,000) | percent response, % at 10 µM; in the data active = percent response above about 24%, passing the limit was not always enough
MEKK2wt PB1 HTS – raises or lowers MEK5 binding to wildtype human MEKK2 PB1 domain | Q9Y2U5 | bead flow cytometry, Alexa488-MEK5 binding to MEKK2 WT; actives lie on both sides | binding response (% of control), % at 10 µM | actives 1.1% (n = 290,000); in the data active = binding response below about 67% or above about 130%
ATG4B inhibitor – ATG4B (human) cysteine protease inhibition. Q9Y4P1. inhibition, % at 8.33 µM. actives 0.51% (n = 340,000). ATG4B cleavage of LC3-PLA2, NBD-HPC fluorescence, 1 h; in the data active = inhibition above about 40%
MEKK3 PB1 HTS – MEKK3-MEK5 PB1 interaction, increase or decrease. Q99759. bead-based flow cytometry, Alexa488-MEK5 binding to MEKK3; actives lie on both sides; 0 = blocked by unlabeled MEK5, 100 = vehicle. binding response (% of control), % at 10 µM. actives 1.4% (n = 290,000). AID 1529;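 active = binding response more than 3 SD above or below the average of its plate-row segment, actives on both sides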;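 note: Alexa488 bead fluorescence after subtracting the streptavidin-only scavenger bead signal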
Target sequence (Q99759 whole entry, looked up): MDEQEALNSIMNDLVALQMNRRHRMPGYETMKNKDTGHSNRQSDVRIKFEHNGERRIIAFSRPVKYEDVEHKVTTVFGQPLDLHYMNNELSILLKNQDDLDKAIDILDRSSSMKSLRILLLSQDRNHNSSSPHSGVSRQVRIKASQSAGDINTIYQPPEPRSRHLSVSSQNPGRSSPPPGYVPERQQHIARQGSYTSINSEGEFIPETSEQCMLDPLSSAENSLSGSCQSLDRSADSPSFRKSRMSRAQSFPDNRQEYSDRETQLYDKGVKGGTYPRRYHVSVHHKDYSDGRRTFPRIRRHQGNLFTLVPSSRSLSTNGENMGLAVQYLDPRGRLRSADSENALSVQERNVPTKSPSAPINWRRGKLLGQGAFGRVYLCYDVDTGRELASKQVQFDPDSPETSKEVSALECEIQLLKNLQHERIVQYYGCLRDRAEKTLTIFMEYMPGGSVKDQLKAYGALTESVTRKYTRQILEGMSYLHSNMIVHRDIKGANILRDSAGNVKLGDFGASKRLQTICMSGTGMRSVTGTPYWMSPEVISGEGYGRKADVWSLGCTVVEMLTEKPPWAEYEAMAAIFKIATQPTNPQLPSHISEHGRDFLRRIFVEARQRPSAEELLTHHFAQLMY
PREPL inhibitor – human PREPL enzyme inhibition | inhibition, % at 5.96 µM | recombinant PREPL, fluorescence polarization activity-based probe | actives 0.68% (n = 320,000); in the data active = inhibition above about 43%;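 note: 0% = enzyme with DMSO and 100% = wells lacking enzyme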
UBC13 polyUb – blocks human UBC13 polyubiquitin chain formation; P61088; TR-FRET; inhibition, % at 20 µM; actives 0.47% (n = 330,000); in the data active = inhibition above about 45%, passing the limit was not always enough
Starred values were filed as active, the others as inactive; [ ] = another dose, or the depositor's remark.

`O=C(Nc1ccnn1C1CCN(C2CCCC2)CC1)c1ccccc1` gave MEKK2mut PB1 HTS 11.0, MEKK2wt PB1 HTS 109.0, ATG4B inhibitor -3.0, MEKK3 PB1 HTS 104.0, PREPL inhibitor 9.0 and UBC13 polyUb 9.2.
`Cc1cc(C)c(C)c(S(=O)(=O)Nc2ccc3cn[nH]c3c2)c1C` gave ATG4B inhibitor -23.0, PREPL inhibitor -9.2 and UBC13 polyUb 7.4.
O=C(Nc1cccc(S(=O)(=O)N2CCCCC2)c1)c1ccc(N2CCCC2=O)cc1 was read as ATG4B inhibitor -8.4, PREPL inhibitor -0.5 and UBC13 polyUb 12.0.
Cc1ccc(-n2c(=O)c3c4c(sc3n3c(=S)[nH]nc23)CCC4)cc1 was read as MEKK2mut PB1 HTS -7.0, MEKK2wt PB1 HTS 98.0, ATG4B inhibitor 3.9, MEKK3 PB1 HTS 94.0, PREPL inhibitor 15.5 and UBC13 polyUb 5.0.
Screening O=C(NCc1ccccc1Cl)C1CCC(CNc2nc(=S)[nH]c3ccccc23)CC1 (stereo unspecified) returned MEKK2mut PB1 HTS -12.0, MEKK2wt PB1 HTS 14.0*, ATG4B inhibitor 0.6, MEKK3 PB1 HTS 70.0, PREPL inhibitor 7.5 and UBC13 polyUb -5.7.
Screening CC(C)CN1C(=O)/C(=C/c2c(N3CCc4ccccc4C3)nc3ccccn3c2=O)SC1=S returned MEKK2mut PB1 HTS 77.0* and MEKK3 PB1 HTS 22.0*[inhibitor].
Screening Oc1c(/C=C/C=C/C=Nc2ccccc2)sc(=S)n1Cc1ccccc1 returned MEKK2mut PB1 HTS 0.0, ATG4B inhibitor 10.2, MEKK3 PB1 HTS 21.0*[inhibitor], PREPL inhibitor 8.4 and UBC13 polyUb -19.8.
CC(C)CCN1CCC(N)=NC1=O was read as MEKK2mut PB1 HTS 534.0*, MEKK2wt PB1 HTS 422.0*, ATG4B inhibitor -7.7 and MEKK3 PB1 HTS 122.0.
Cc1c(NC(=O)/C(=C/c2cccs2)NC(=O)c2ccccc2)c(=O)n(-c2ccccc2)n1C was read as MEKK2mut PB1 HTS 0.0, MEKK2wt PB1 HTS 93.0, ATG4B inhibitor 1.4, MEKK3 PB1 HTS 100.0, PREPL inhibitor 17.4 and UBC13 polyUb -6.8.
Screening CCN(C(=O)C(C)N1C(=O)/C(=C/c2ccco2)SC1=S)C1CCS(=O)(=O)C1 (stereo unspecified) returned MEKK2mut PB1 HTS -2.0, MEKK2wt PB1 HTS 92.0, ATG4B inhibitor -6.7, MEKK3 PB1 HTS 96.0, PREPL inhibitor 14.5 and UBC13 polyUb -29.5.
Screening COc1cc(/C=C2\C(=N)N3N=C(S(=O)(=O)CC(C)C)SC3=NC2=O)ccc1OC(=O)c1ccco1 returned MEKK2mut PB1 HTS -1.0, MEKK2wt PB1 HTS 99.0, MEKK3 PB1 HTS 98.0, PREPL inhibitor 49.4* and UBC13 polyUb -3.7.
`CCOc1cc(/C=C2\C(=O)N(CCc3ccc(OC)c(OC)c3)C(C)=C2C(=O)OC)ccc1O` gave MEKK2mut PB1 HTS -1.0, MEKK2wt PB1 HTS 95.0, ATG4B inhibitor -20.9, MEKK3 PB1 HTS 60.0*[inhibitor], PREPL inhibitor 15.5 and UBC13 polyUb -37.5.
Screening O=C(NCc1ccccc1)c1nc(S(=O)(=O)Cc2ccccc2)ncc1Cl returned MEKK2mut PB1 HTS 1.0, MEKK2wt PB1 HTS 103.0, ATG4B inhibitor -10.3, MEKK3 PB1 HTS 102.0, PREPL inhibitor 5.9 and UBC13 polyUb 14.9.
Cc1ccc2[nH]c3c(N4CCc5ccccc5C4)ncnc3c2c1 was read as MEKK2mut PB1 HTS 15.0, MEKK2wt PB1 HTS 139.0, ATG4B inhibitor 29.6, MEKK3 PB1 HTS 95.0, PREPL inhibitor 46.4* and UBC13 polyUb 5.1.
Screening Cc1cc(NC(=O)c2cc(-c3ccc(C)s3)nc3ccccc23)no1 returned MEKK2mut PB1 HTS 8.0, MEKK2wt PB1 HTS 104.0, ATG4B inhibitor -6.5, MEKK3 PB1 HTS 105.0, PREPL inhibitor -0.1 and UBC13 polyUb 39.9.
CCN(CC)c1ccc(N=Cc2c(C)[nH]c3ccccc23)cc1 was read as MEKK2mut PB1 HTS -1.0, MEKK2wt PB1 HTS 99.0, ATG4B inhibitor -7.2, MEKK3 PB1 HTS 75.0*[inhibitor], PREPL inhibitor 28.0 and UBC13 polyUb -40.0.
For COC(=O)c1c(C)[nH]c(O)c1C=Nc1ccc(C(C)C)cc1 the results were MEKK2mut PB1 HTS 1.0, MEKK2wt PB1 HTS 86.0, ATG4B inhibitor -2.0, MEKK3 PB1 HTS 101.0, PREPL inhibitor 47.0* and UBC13 polyUb -13.0.
`Fc1ccc2[nH]c3c(N4CCc5ccccc5C4)ncnc3c2c1` gave MEKK2mut PB1 HTS 2.0, MEKK2wt PB1 HTS 108.0, ATG4B inhibitor 33.5, MEKK3 PB1 HTS 104.0, PREPL inhibitor 14.1 and UBC13 polyUb -4.6.
Screening CC(C)Oc1ccc(/C=C/C(=O)NCC2COc3ccccc3O2)cc1 (stereo unspecified) returned MEKK2mut PB1 HTS -13.0, MEKK2wt PB1 HTS 92.0, ATG4B inhibitor -2.6, MEKK3 PB1 HTS 89.0, PREPL inhibitor -5.0 and UBC13 polyUb -1.6.
`Cc1c(C)n(C)c2ccc(C(=O)NCCCN3CCCCC3C)cc12` (stereo unspecified) gave MEKK2mut PB1 HTS 35.0*, MEKK2wt PB1 HTS 178.0*, ATG4B inhibitor 2.0, MEKK3 PB1 HTS 108.0, PREPL inhibitor 24.5 and UBC13 polyUb 18.5.
For COCCN(CC(=O)Nc1cccc(S(=O)(=O)N2CCCC2)c1)Cc1nc2ccccc2c(=O)[nH]1 the results were ATG4B inhibitor -18.6 and UBC13 polyUb -4.2.
O=S(=O)(Cc1ccccc1)N1CCc2ccccc21 was read as MEKK2mut PB1 HTS 74.0*, MEKK3 PB1 HTS 90.0, PREPL inhibitor -5.3 and UBC13 polyUb -18.0.
`Oc1ccccc1-c1nc2c3ccccc3c3ccccc3c2[nH]1` gave MEKK2mut PB1 HTS 27.0, MEKK2wt PB1 HTS -12.0*, ATG4B inhibitor -18.1, MEKK3 PB1 HTS 107.0 and PREPL inhibitor 17.7.
Screening COc1ccc(-c2ccc(CNCc3ccccn3)o2)cc1Cl returned MEKK2mut PB1 HTS 7.0, MEKK2wt PB1 HTS 115.0, MEKK3 PB1 HTS 103.0 and PREPL inhibitor 51.0*.
Cc1ccc(S(=O)(=O)N(C)S(=O)(=O)c2ccc(C#N)cc2)cc1 was read as MEKK2mut PB1 HTS -4.0, MEKK2wt PB1 HTS 93.0, MEKK3 PB1 HTS 101.0, PREPL inhibitor -3.3 and UBC13 polyUb -1.7.
`CCn1nc(C)c(CN2CCC(C(=O)Nc3cccc(-c4cccc(F)c4)c3)CC2)c1C` gave MEKK2mut PB1 HTS 25.0*, MEKK2wt PB1 HTS 136.0*, ATG4B inhibitor -0.8, MEKK3 PB1 HTS 106.0, PREPL inhibitor -35.5 and UBC13 polyUb 18.4.
Cc1cccc2cc3c(N)c(C(=O)N4CCc5ccccc54)sc3nc12 was read as MEKK2mut PB1 HTS 23.0, MEKK2wt PB1 HTS 30.0*, ATG4B inhibitor 0.6, MEKK3 PB1 HTS 122.0, PREPL inhibitor 21.3 and UBC13 polyUb -5.0.
